Results filed as inconclusive are left out. The source made the active and inactive calls. Unless noted, calls follow the shape of the dose curve; as a rule, active = well fitted curve in the direction sought with a large enough effect in the repeat runs; inconclusive = weak or mixed curves; inactive = no such curve, though single readings can be large; an effect the other way counts as inactive or inconclusive.
What was measured:
[1] = qHTS assay to identify aromatase inhibitors - cell viability counter screen (AID 743084);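 also: cells stimulated with testosterone during compound exposure; nearly all actives have a fitted effect of over 55% in size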
[2] = target: Aryl hydrocarbon receptor (Homo sapiens) (UniProt P35869); test: qHTS assay to identify small molecule that activate the aryl hydrocarbon receptor (AhR) signaling pathway (AID 743085);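 also: HG2L7.5c1 human HepG2 liver cells with stably integrated DRE-driven firefly reporter; series mostly up to about 70 µM; nearly all actives have a fitted effect of over 15% in size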
Aryl hydrocarbon receptor (Homo sapiens), sequence (P35869 whole entry, looked up): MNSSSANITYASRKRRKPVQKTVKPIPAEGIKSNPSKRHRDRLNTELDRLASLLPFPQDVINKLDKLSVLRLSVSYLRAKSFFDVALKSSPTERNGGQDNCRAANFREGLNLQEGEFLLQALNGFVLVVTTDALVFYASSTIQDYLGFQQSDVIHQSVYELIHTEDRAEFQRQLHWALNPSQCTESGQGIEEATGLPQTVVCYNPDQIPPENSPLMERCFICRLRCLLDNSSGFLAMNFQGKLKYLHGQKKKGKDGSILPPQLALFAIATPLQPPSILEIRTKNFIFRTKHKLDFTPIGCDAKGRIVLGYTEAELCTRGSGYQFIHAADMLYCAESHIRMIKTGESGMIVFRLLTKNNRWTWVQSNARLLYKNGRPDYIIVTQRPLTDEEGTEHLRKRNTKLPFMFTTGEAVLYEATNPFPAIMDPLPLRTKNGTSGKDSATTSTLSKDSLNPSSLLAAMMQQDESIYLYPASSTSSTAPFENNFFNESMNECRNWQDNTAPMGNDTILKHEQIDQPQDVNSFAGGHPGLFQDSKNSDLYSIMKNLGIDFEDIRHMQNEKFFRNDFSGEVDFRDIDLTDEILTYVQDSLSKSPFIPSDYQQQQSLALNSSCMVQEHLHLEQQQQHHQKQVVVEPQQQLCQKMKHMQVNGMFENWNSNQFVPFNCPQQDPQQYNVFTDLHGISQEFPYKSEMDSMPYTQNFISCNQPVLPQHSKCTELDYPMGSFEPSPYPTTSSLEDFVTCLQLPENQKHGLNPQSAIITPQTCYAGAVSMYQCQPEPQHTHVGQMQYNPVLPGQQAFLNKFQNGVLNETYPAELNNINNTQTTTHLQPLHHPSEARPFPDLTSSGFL
Outline: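 HepG2 cells stably carrying a 20-DRE firefly luciferase reporter (HG2L7.5c1) treated with compound for 24 hr at 37C. Luciferase read by ONE-Glo luminescence, with CellTiter-Fluor viability read first.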

[3] = qHTS assay to identify small molecule that activate the aryl hydrocarbon receptor (AhR) signaling pathway - cell viability counter screen (AID 743086);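 also: HepG2 liver cells carrying the AhR DRE luciferase reporter; series mostly up to about 70 µM; nearly all actives have a fitted effect of over 45% in size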
Outline: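 HepG2-AhR-luc (HG2L7.5c1) cells, 4000/well, were preincubated 5 h at 37C, exposed to compound in qHTS format for 24 hr at 37C, then given CellTiter-Fluor for 30 min; viability was read as fluorescence in the reporter wells.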

[4] = target: Peroxisome proliferator-activated receptor gamma (Homo sapiens) (UniProt P37231); test: qHTS assay to identify small molecule agonists of the peroxisome proliferator-activated receptor gamma (PPARg) signaling pathway (AID 743094; active = well fitted activation curve with a large enough effect in the signal ratio in the repeat runs, not every such curve was filed as active; the % refers to the signal ratio)
Peroxisome proliferator-activated receptor gamma (Homo sapiens), sequence (P37231 whole entry, looked up): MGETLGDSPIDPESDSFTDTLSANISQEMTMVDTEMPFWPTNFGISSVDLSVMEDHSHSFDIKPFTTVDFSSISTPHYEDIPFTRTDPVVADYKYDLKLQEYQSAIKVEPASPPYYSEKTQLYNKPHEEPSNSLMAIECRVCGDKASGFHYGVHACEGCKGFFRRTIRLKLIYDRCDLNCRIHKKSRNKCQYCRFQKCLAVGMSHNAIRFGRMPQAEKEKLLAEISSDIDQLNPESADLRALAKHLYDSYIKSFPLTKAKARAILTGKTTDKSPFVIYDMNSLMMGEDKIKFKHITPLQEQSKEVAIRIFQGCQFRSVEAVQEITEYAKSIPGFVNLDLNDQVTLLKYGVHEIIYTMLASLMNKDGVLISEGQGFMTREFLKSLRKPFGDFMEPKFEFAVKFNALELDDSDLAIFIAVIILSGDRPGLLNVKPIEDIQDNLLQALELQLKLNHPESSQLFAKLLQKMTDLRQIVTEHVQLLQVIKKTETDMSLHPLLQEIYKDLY
Outline: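 Fluorescence-based beta-lactamase readout in HEK293H PPARg UAS-bla cells after 17 h compound exposure (37C) and 1 h B/G FRET substrate incubation at room temperature.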

[5] = target: Peroxisome proliferator-activated receptor gamma (Homo sapiens) (UniProt P37231); test: qHTS assay to identify small molecule antagonists of the peroxisome proliferator-activated receptor gamma (PPARg) signaling pathway (AID 743191; calls by dose curve; also: series mostly up to about 63 µM; nearly all actives have a fitted effect of over 30% in size)
Outline: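 GeneBLAzer PPARg UAS-bla HEK293H cells carrying a UAS-driven beta-lactamase reporter were plated at 3000 cells/well, preincubated 5 h at 37C, then given compound for 17 h at 37C; LiveBLAzer B/G FRET substrate was read after 1 h at room temperature.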

[6] = qHTS assay to identify small molecule antagonists of the peroxisome proliferator-activated receptor gamma (PPARg) signaling pathway - cell viability counter screen (AID 743194); conditions: Potency: co-treated with 50 nM rosiglitazone; also: nearly all actives have a fitted effect of over 55% in size
Outline: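 PPARg-UAS-bla HEK293H cells were plated, rested 5 h at 37 C, then treated with compounds plus rosiglitazone (50 nM final) for 17 h at 37 C; viability was then read by CellTiter-Glo luminescence after 30 min at room temperature.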

[7] = qHTS assay for small molecule agonists of the antioxidant response element (ARE) signaling pathway (AID 743202; active = well fitted activation curve with a large enough effect in the signal ratio in the repeat runs, not every such curve was filed as active; the % refers to the signal ratio)
Outline: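 Following a 16 h, 37 C exposure of reporter HepG2 cells (ARE-driven beta-lactamase, 2,000 cells/well) to compounds, FRET substrate was applied for 2 h at room temperature and fluorescence intensity recorded.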

[8] = qHTS assay for small molecule agonists of the antioxidant response element (ARE) signaling pathway - cell viability counter screen (AID 743203; calls by dose curve; also: nearly all actives have a fitted effect of over 55% in size)
Outline: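 Parallel cytotoxicity read-out for the ARE-bla screen: HepG2 reporter cells, 16 hrs with compounds, then CellTiter-Glo luminescence.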

[9] = qHTS assay for small molecule activators of the heat shock response signaling pathway - cell viability counter screen (AID 743209); also: nearly all actives have a fitted effect of over 50% in size
Outline: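 To flag cytotoxic compounds, HSE-bla HeLa cells plated at 1500 cells/well were dosed for 5 h at 37 C, followed by the reporter FRET read and then CellTiter-Glo, with luminescence recorded 30 min after reagent addition.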

[10] = qHTS assay for small molecule activators of the heat shock response signaling pathway (AID 743210; active = well fitted activation curve with a large enough effect in the signal ratio in the repeat runs, with a control signal flat, not every such curve was filed as active; the % refers to the signal ratio; also: series mostly up to about 63 µM)
Outline: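 Heat shock element–beta-lactamase HeLa reporter cells; qHTS with compounds for 5 h at 37 C; detection by FRET substrate fluorescence after 2.5 h at RT.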

[11] = target: Peroxisome proliferator-activated receptor delta (Homo sapiens) (UniProt Q03181); test: qHTS assay to identify small molecule antagonists of the peroxisome proliferator-activated receptor delta (PPARd) signaling pathway (AID 743215; active = well fitted inhibition curve with a large enough effect in the signal ratio in the repeat runs, not every such curve was filed as active; the % refers to the signal ratio;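 also: cells stimulated with agonist L165041 at 300 nM final during compound exposure; series mostly up to about 62 µM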)
Peroxisome proliferator-activated receptor delta (Homo sapiens), sequence (Q03181 whole entry, looked up): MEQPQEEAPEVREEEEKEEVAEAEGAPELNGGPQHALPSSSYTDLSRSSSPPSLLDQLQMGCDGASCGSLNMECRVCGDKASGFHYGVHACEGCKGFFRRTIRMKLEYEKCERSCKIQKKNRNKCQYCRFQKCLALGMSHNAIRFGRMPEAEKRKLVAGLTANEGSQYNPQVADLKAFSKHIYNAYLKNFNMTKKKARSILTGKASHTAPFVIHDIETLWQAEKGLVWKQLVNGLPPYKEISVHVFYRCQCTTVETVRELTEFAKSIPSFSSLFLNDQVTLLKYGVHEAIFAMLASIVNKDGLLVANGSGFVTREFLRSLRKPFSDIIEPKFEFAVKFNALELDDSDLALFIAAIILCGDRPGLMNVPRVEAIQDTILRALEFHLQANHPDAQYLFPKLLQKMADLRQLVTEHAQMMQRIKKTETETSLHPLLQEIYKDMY
Outline: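 Screen format: qHTS, antagonist mode. HEK293H PPARd-bla cells received compound and 300 nM L165041 (final), 17 h, 37 C. Beta-lactamase detected via FRET substrate fluorescence, 2 h, room temperature.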

[12] = qHTS assay to identify small molecule agonists of the farnesoid-X-receptor (FXR) signaling pathway - cell viability counter screen (AID 743218); also: nearly all actives have a fitted effect of over 45% in size
Outline: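 Same-well cytotoxicity check on FXR-UAS-bla HEK 293T cells: 5 h attachment, 16 h compound at 37 C, CellTiter-Glo luminescence read at room temperature after 30 min.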

[13] = qHTS assay to identify small molecule antagonists of the farnesoid-X-receptor (FXR) signaling pathway - cell viability counter screen (AID 743221; active = well fitted cell-killing curve with a large enough effect in the repeat runs, not every such curve was filed as active; also: nearly all actives have a fitted effect of over 50% in size)
Outline: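 GeneBLAzer FXR-UAS-bla HEK 293T cells, compound plus chenodeoxycholic acid (50 uM final), 16 h at 37 C. CellTiter-Glo added to the same wells after the beta-lactamase read; luminescence read after 30 min at room temperature as viability.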

[14] = target: Vitamin D3 receptor (Homo sapiens) (UniProt P11473); test: qHTS assay to identify small molecule agonists of the vitamin D receptor (VDR) signaling pathway (AID 743222; calls by dose curve)
Vitamin D3 receptor (Homo sapiens), sequence (P11473 whole entry, looked up): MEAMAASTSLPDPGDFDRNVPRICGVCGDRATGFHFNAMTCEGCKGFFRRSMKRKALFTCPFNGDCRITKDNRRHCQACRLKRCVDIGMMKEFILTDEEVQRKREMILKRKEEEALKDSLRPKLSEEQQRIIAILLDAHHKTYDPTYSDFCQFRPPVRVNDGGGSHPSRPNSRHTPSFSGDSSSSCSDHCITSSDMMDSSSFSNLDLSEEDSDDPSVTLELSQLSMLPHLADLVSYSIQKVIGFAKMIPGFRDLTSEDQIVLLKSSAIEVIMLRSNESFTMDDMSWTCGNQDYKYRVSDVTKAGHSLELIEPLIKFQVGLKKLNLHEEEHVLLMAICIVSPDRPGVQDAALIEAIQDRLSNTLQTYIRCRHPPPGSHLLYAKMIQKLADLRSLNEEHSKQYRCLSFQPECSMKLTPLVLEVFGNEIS
Outline: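 Using LiveBLAzer B/G FRET detection, agonism was scored in VDR-bla cells exposed overnight (16 h, 37C) to DMSO-dissolved compounds; substrate incubation was 2 h at room temperature.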

[15] = qHTS assay to identify small molecule agonists of the peroxisome proliferator-activated receptor delta (PPARd) signaling pathway - cell viability counter screen (AID 743211); also: nearly all actives have a fitted effect of over 55% in size
Outline: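 PPARd-bla HEK293H cells (3000/well) were pre-incubated 5 h at 37 C, then exposed to compound for 17 h at 37 C. After 2 h with LiveBLAzer substrate, CellTiter-Glo was added to the same wells; luminescence read after 30 min at room temperature.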

[16] = target: Peroxisome proliferator-activated receptor delta (Homo sapiens) (UniProt Q03181); test: qHTS assay to identify small molecule agonists of the peroxisome proliferator-activated receptor delta (PPARd) signaling pathway (AID 743212; calls by dose curve)
Outline: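 Beta-lactamase reporter read by fluorescence (LiveBLAzer B/G FRET, 2 h, room temperature). Test agents, in DMSO, incubated at 37 C with PPARd-bla HEK293H cells.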

[17] = qHTS assay to identify small molecule antagonists of the peroxisome proliferator-activated receptor delta (PPARd) signaling pathway - cell viability counter screen (AID 743213); also: nearly all actives have a fitted effect of over 50% in size
Outline: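 Viability counter-screen, qHTS format: PPARd-bla HEK293H, L165041 300 nM final, 17 h compound exposure at 37 C, CellTiter-Glo luminescence after 30 min RT.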

[18] = target: Bile acid receptor (Homo sapiens) (UniProt Q96RI1); test: qHTS assay to identify small molecule antagonists of the farnesoid-X-receptor (FXR) signaling pathway (AID 743217; active = well fitted inhibition curve with a large enough effect in the signal ratio in the repeat runs, not every such curve was filed as active; the % refers to the signal ratio)
Bile acid receptor (Homo sapiens), sequence (Q96RI1 whole entry, looked up): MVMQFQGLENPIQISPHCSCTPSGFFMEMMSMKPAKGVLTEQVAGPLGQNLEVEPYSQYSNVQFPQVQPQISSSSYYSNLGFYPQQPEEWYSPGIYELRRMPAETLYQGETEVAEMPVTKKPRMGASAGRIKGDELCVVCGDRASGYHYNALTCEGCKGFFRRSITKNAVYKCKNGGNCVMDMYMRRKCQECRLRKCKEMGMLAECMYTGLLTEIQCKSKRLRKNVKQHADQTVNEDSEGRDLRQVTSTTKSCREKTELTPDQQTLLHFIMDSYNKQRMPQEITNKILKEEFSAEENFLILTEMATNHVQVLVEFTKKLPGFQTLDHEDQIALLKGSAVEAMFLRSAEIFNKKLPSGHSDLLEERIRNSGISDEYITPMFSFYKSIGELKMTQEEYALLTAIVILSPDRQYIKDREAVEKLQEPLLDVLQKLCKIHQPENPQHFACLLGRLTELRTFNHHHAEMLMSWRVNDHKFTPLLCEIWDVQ
Outline: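 Quantitative HTS, beta-lactamase reporter format: FXR-UAS-bla HEK 293T cells co-treated 16 h at 37 °C with compounds and 50 uM final chenodeoxycholic acid, then read by B/G FRET fluorescence.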

[19] = target: Bile acid receptor (Homo sapiens) (UniProt Q96RI1); test: qHTS assay to identify small molecule agonists of the farnesoid-X-receptor (FXR) signaling pathway (AID 743220; active = well fitted activation curve with a large enough effect in the signal ratio in the repeat runs, not every such curve was filed as active; the % refers to the signal ratio)
Outline: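 FXR-UAS-bla HEK 293T cells carrying a UAS-driven beta-lactamase reporter were plated for 5 h at 37C/5% CO2, then exposed to DMSO-dissolved Tox21 10K compounds for 16 h at 37C. A LiveBLAzer B/G FRET substrate was loaded for 2 h at room temperature before fluorescence reading.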

[20] = target: Vitamin D3 receptor (Homo sapiens) (UniProt P11473); test: qHTS assay to identify small molecule antagonists of the vitamin D receptor (VDR) signaling pathway (AID 743223; active = well fitted inhibition curve with a large enough effect in the signal ratio in the repeat runs, not every such curve was filed as active; the % refers to the signal ratio)
Outline: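 VDR-bla cells were treated with compound plus 3 nM final 1alpha,25-dihydroxyvitamin D3 for 16 h at 37C. Beta-lactamase reporter read by B/G FRET substrate fluorescence after 2 h at room temperature. qHTS format.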

Measured: Potency

CCOc1cc(OP(=S)(OC)OC)nc(CC)n1
inactive: [1] | [2] | [3] | [4] | [5] | [6] | [7] | [8] | [9] | [10] | [11] | [12] | [13] | [14]

NCC1(CC(=O)O)CCCCC1
inactive: [1] | [2] | [3] | [4] | [5] | [6] | [7] | [8] | [9] | [10] | [15] | [16] | [17] | [12] | [13] | [14]

BrCc1ccc(Br)cc1
inactive: [1] | [2] | [3] | [4] | [5] | [6] | [7] | [8] | [9] | [10] | [15] | [16] | [17] | [11] | [18] | [12] | [19] | [13] | [14] | [20]

CC(Cl)(Cl)Cl
inactive: [1] | [2] | [3] | [4] | [5] | [6] | [7] | [8] | [9] | [10] | [15] | [16] | [11] | [12] | [13] | [14] | [20]

CCC(=O)c1ccc(Cl)cc1
inactive: [1] | [2] | [3] | [4] | [5] | [6] | [7] | [8] | [9] | [10] | [15] | [16] | [17] | [11] | [12] | [14] | [20]

S=C=S
inactive: [1] | [2] | [3] | [4] | [5] | [6] | [7] | [8] | [9] | [15] | [17] | [12] | [13] | [14] | [20]

OCC(Cl)CCl (configuration not stated)
inactive: [1] | [2] | [3] | [4] | [5] | [6] | [7] | [8] | [10] | [15] | [16] | [17] | [11] | [12] | [13] | [14] | [20]

CC(=O)CN(CC(C)=O)N=O
inactive: [1] | [2] | [3] | [4] | [5] | [6] | [7] | [8] | [9] | [10] | [15] | [16] | [17] | [11] | [12]

COc1ccc(CN2CCNCC2)c(OC)c1OC
inactive: [1] | [2] | [3] | [4] | [5] | [6] | [7] | [8] | [9] | [15] | [17] | [11] | [18] | [12] | [19] | [13]

NNC(N)=O
inactive: [1] | [2] | [3] | [4] | [5] | [6] | [7] | [8] | [9] | [10] | [15] | [16] | [17] | [11] | [18] | [12] | [19] | [13] | [14]

CCCCCCCC(=O)Cl
inactive: [1] | [2] | [3] | [4] | [5] | [6] | [7] | [8] | [9] | [10] | [15] | [17] | [11] | [18] | [12] | [19] | [13]

Cn1c(CCCC(=O)O)nc2cc(N(CCCl)CCCl)ccc21
inactive: [1] | [2] | [3] | [4] | [5] | [6] | [7] | [8] | [9] | [10] | [15] | [16] | [17] | [11] | [18] | [12] | [19] | [13]

O=C(Cl)C(Cl)(Cl)Cl
inactive: [1] | [2] | [3] | [4] | [5] | [6] | [7] | [8] | [9] | [10] | [15] | [16] | [11] | [18] | [12] | [19] | [14] | [20]

CN(C)CCN(C)C
inactive: [1] | [2] | [3] | [4] | [5] | [6] | [7] | [8] | [9] | [15] | [16] | [17] | [11] | [18] | [12] | [19] | [13] | [14] | [20]

CCCCS(=O)(=O)Cl
inactive: [1] | [2] | [3] | [4] | [5] | [6] | [8] | [9] | [10] | [15] | [16] | [17] | [11] | [18] | [12] | [19] | [14] | [20]

N#CN
inactive: [1] | [2] | [3] | [4] | [5] | [6] | [7] | [8] | [9] | [10] | [15] | [16] | [12] | [13] | [14] | [20]
